A549 viability: Nrf2 qHTS screen for inhibitors: counterscreen for cytotoxicity. Potency, µM (titrated, usually from 46 µM), inactives show at the top dose activity change, negative = cytotoxicity, hits mostly inhibitors. A549 ARE-Fluc cells, CellTiter-Fluor viability, 18-24 h. AID 504648, 2011. actives 0.16% (n = 390,000); also: potency is read from the fitted curve at half-maximal effect; % is scaled to controls: 0 for no effect and ±100 for the full control effect
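A549 ARE_Fluc cells in 5% FBS OPTI-MEM were exposed to compounds in concentration-response for 18-24 h at 37 deg C. Viability was read by CellTiter-Fluor fluorescence (Ex 405/Em 525) after 30 min, before the luciferase read.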
ClpP mod: qHTS Assay for Activators of ClpP; actives 1.9% (n = 340,000); ATP-dependent Clp protease proteolytic subunit (Bacillus subtilis (strain 168)), P80244; purified B. subtilis ClpP, FRET peptide cleavage, 20 min; AID 651965, 2013; Potency, µM (doses to about 57.5 µM), for inactives: at the top dose activity change, negative = active; active = well fitted falling curve with a large enough effect; inconclusive = small, poorly fitted or top-dose-only effect; inactive = no such curve, though single readings can be large or run the other way; also: potency is read from the fitted curve at half-maximal effect; the source files actives as falling curves though it sought activators and does not explain the sign; nearly all actives have a fitted effect of over 65% in size
Target sequence (P80244 whole entry, looked up): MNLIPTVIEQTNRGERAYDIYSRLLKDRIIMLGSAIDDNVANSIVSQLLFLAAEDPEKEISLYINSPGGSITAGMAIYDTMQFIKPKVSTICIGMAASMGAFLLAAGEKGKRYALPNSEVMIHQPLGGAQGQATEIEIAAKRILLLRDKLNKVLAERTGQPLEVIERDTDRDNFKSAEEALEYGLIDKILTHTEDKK
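ClpP 10 microg/mL final, pH 8 Tris/KCl buffer with BSA, glycerol, Tween-20; compound pinned in; FRET-FV substrate; RT 20 min; Ex320/Em430; ΔFRET vs ADEP 5.8 microM, DMSO, no enzyme.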
Nrf2 ARE act: qHTS of Nrf2 Activators. AREc32 ARE-luciferase reporter (MCF7-derived line), luminescence, 24 h. Potency, µM (doses to about 46.1 µM), for inactives: top-dose activation, hits mostly activators. actives 0.31% (n = 410,000). AID 624171, 2012; also: potency is read from the fitted curve at half-maximal effect; % of control where 0% means no effect; nearly all actives have a fitted effect of over 65% in size
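Steps: seed AREc32_Fluc cells (1000/well, 5% FBS OPTI-MEM); incubate overnight at 37 deg C; add 23 nL compound; incubate 24 hr; add Steady-Glo; hold 30 min RT; read luminescence.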
miR-21 act: qHTS Assay for Modulators of miRNAs and/orActivators of miR-21; HeLa miR-21 FLuc reporter, luciferase, 48 h; Potency, µM (series often up to 38.3 µM), inactives show top-dose activity change, positive = activation, hits mostly activators; 340,000 tested, under 10 active;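 also: % of control where 0% means no effect; miR-21 action dims this reporter so a rising signal means less miR-21 action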
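Luminescence from a firefly luciferase reporter carrying a miR-21 binding site downstream, stably expressed under a CMV promoter in HeLa cells that make miR-21 endogenously, reports miRNA modulation after 48 h compound exposure up to approximately 40uM final.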
Nrf2 block: Nrf2 qHTS screen for inhibitors | A549 ARE-Fluc reporter, luciferase luminescence, 18-24 h | Potency, µM (titrated, usually from 46 µM), inactives show top-dose activity change, negative = inhibition, hits mostly inhibitors | actives 2.1% (n = 360,000); also: potency is read from the fitted curve at half-maximal effect; % is scaled to controls: 0 for no effect and ±100 for the full control effect; nearly all actives have a fitted effect of over 60% in size
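Concentration-response testing used A549 ARE_Fluc cells at 5000 cells/well. Following an 18-24 h compound incubation, viability was read by fluorescence (Ex 405/Em 525) and luciferase output by luminescence.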
TCR act: Activators of T cell receptors: qHTS campaign | primary human leukocytes, anti-CD3, IL-2 HTRF, 48 h | Potency, µM (highest dose often 9.22 µM), for the others: at the top dose activation of IL-2 secretion, usual class: activators | 330,000 tested, under 10 active; also: % of control where 0% means no effect
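1) Mix primary human leukocytes, a-CD3 beads and compound. 2) Incubate 48 hr. 3) Add HTRF IL-2 reagents (a-IL-2-K, a-IL-2-d2).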
Numbers without * were called inactive; ? = inconclusive; nt = not tested or not shown; [ ] = dose if it differs, or a comment. In the library only some 3.7% were active in any assay of this set; here they are far more common. Unless noted, calls follow the shape of the dose curve; as a rule, active = well fitted curve in the direction sought with a large enough effect; inconclusive = small, poorly fitted or top-dose-only effect, or another doubt; inactive = no such curve, though single readings can be large; an effect the other way counts as inactive or inconclusive.

SMILES	A549 viability	ClpP mod	Nrf2 ARE act	miR-21 act	Nrf2 block	TCR act
CCCC(=O)Nc1ccc(Sc2ccc([N+](=O)[O-])cc2)cc1	-6.3%	0.6%	2.7%	20.7%	?	2.5%
Cc1ccc(NC(=S)N=Nc2c(O)[nH]c3ccccc23)cc1	-11.3%	nt	8.9%	6.2%	-20.4%	4.0%
COc1cc(OC)c(-c2nn3c(-c4ccco4)nnc3s2)cc1OC	3.1%	28.2µM*	18.8%	-7.5%	-5.0%	-1.0%
CCCC(O)c1nc2ccccc2n1CCCCOc1ccc(OC)cc1 (configuration not stated)	6.3%	-2.3%	5.5%	-25.7%	?	nt
CCc1ccc(N(CC(=O)NC2CCCCC2)C(=O)CCC(=O)Nc2ccccn2)cc1	-4.5%	15.8µM*	0.3%	-4.5%	-7.6%	4.0%
COc1ccc(C2Nc3ccccc3C(=O)N2Cc2ccccc2C(F)(F)F)cc1COc1ccc(NC(C)=O)cc1 (configuration not stated)	-0.3%	nt	nt	nt	-3.9%	nt
O=C(c1ccc(Cl)c(S(=O)(=O)N2CCOCC2)c1)N1CCOCC1	-2.0%	31.6µM*	2.2%	0.8%	-14.1%	-2.4%
O/N=C(/C[n+]1csc2ccccc21)c1ccccc1	nt	2.0%	nt	nt	nt	nt
COc1ccc(NC(=O)Cc2nnc(SCC(=O)Nc3ccc(F)cc3)n2C)cc1	3.2%	nt	2.7%	5.2%	7.3%	2.5%
Cc1cc(C)c(S(=O)(=O)c2ccccc2)c(Cl)n1	-0.6%	14.1µM*	0.1%	1.6%	nt	-1.3%
O=C(Nc1cccc(Cl)c1)c1ccc(F)c(S(=O)(=O)N2CCN(c3ccccn3)CC2)c1	-9.1%	-15.6%	3.6%	3.3%	20.6µM*	-2.5%
O=C(OCc1ccccc1)N1CCC2CC1c1cc(-c3ccc4c(c3)OCO4)ccc12 (configuration not stated)	1.0%	?	5.0%	nt	?	-90.7%
CCCOC(=O)c1cccc(NC(=O)COc2ccc([N+](=O)[O-])cc2)c1	-24.3%	-3.1%	0.7%	14.1%	?	-4.7%[46.1 µM]
Cc1ccc(C(C)C)c(OCC(=O)Nc2cccc(-c3nc4ncccc4o3)c2)c1	-3.0%	22.4µM*	-1.2%	22.2%	?	nt
COC(=O)c1nn(-c2ccc3c(c2)OCO3)cc1O	-7.4%	31.6µM*	-1.1%	-25.5%	?	-0.2%
CCCc1nc2ccccc2n1C(CCSC)C(=O)NC(C)(C)C (configuration not stated)	nt	0.8%	nt	nt	nt	nt
CC(=O)c1cccc(Nc2nc(-c3sc(C)nc3C)cs2)c1	-16.0%	-1.1%	5.7%	8.8%	23.1µM*	nt
CCN1CCCC1CNC(=O)c1cc2c(C)nc3ccccc3c2o1 (configuration not stated)	-16.2%	25.1µM*	3.7%	18.2%	-20.8%	2.4%
COc1cc2c(-c3ccc4[nH]ccc4c3)c(-c3ccc(C#N)cc3)oc(=O)c2cc1OC	1.2%	4.4%	6.4%	nt	?	8.8%
O=C(Nc1cccc(-c2nc3ncccc3o2)c1)c1ccc(-c2cccc(Cl)c2Cl)o1	-6.2%	-8.5%	0.4%	-7.2%	5.8µM*	nt
Cc1c(C(=O)Nc2cccc(Cl)c2)oc2ccc(S(=O)(=O)N(C)C3CCCCC3)cc12	2.8%	20µM*	0.1%	19.1%	nt	nt
Cc1ccc(CNc2ccc(-c3nc(-c4ccncc4)no3)cc2[N+](=O)[O-])cc1	-12.7%	-2.0%	3.1%	?	-2.5%	nt
SCc1nc2ccccc2[nH]1	nt	-14.0%	nt	nt	nt	nt
